In all, about 53,000 sequences went through this assay and about 3,700 (7%) were called active. Many of the other results were omitted from the sample, so actives are more common in it than they were. Values without a mark were called inactive.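 How the source made its calls: active means gene knockdowns whose robust z-score for IL-1 alpha signal is at least 2 or at most -2, so actives lie on both sides; inactive means the rest.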

Experimental findings from PubChem BioAssay AID1508600 (Functional Genomics Laboratory (NCATS/FGL), 2020) are described below.

The assay can be described thus: Components of the Cytosolic LPS Sensing Pathway: Gene Identification via Genome-wide siRNA Screen. As to conditions: RAW264.7 macrophages, IL-1a HTRF, actives lie on both sides, screened at 100 nM (by protocol), cells primed 5 h with Pam3CSK4 first. An excerpt:
Non-canonical inflammasome activation by cytosolic LPS is a critical component of the host response to Gram-negative bacterial infection, however we lack a comprehensive understanding of the cellular processes that control this pathway. Here we describe a genome-wide siRNA screen to identify genes regulating the mouse macrophage IL-1 alpha response to cytosolic LPS.
RAW264.7 cells were maintained in complete DMEM media, comprising DMEM with 4.5 g/L glucose, 10% FBS (Gemini Bio-Products, West Sacramento, CA), 2 mM Glutamine (Lonza) and 20 mM HEPES (Lonza), hereafter complete DMEM.
The RNAi screen was conducted in 384-well format using the Ambion Silencer Mouse Genome siRNA Library (#4391425), which consists of three unique, nonoverlapping, nonpooled siRNAs for each of 17,000 gene targets. siRNA reagents ([…]) were stamped into 384-well white flat-bottom microplates (Corning, 3570) using a Velocity11 VPrep liquid handling system (Agilent) integrated into a BioCel robotic platform (Agilent) in columns 1-22, leaving columns 23-24 empty for negative (Ambion, Negative control #1) and positive (mouse Casp4) controls, respectively. The median value of each plate's negative control column was used to normalize sample wells, and the positive control was used to assess transfection efficiency and assay performance.
Lipofectamine RNAiMAX Transfection Reagent ([…]; Invitrogen) was added in […] serum-free, antibiotic-free media to plate wells using a Thermo Scientific Matrix WellMate and Microplate Stacker. Plates were incubated for 45 min at room temperature to allow for the sufficient formation of siRNA-lipid complexes. Cells were seeded at a density of 1x10^4 cells per well in 20 microL media containing 20% (vol/vol) FBS without antibiotics. The final concentration of siRNA in each well was 100 nM. Cells were cultured for 48h at 37 degrees C in 5% CO2 before addition of […] of TLR ligand Pam3CSK4 for 5 hours. The medium was then removed, replaced with […] growth media and cell were transfected with […] of LipidA and TransIT-TKO (Mirus) for 24 hour. At the end of the LipidA treatment, […] of supernatant was transferred to a 384 Greiner Bio-one non-binding low volume plate and […] of IL-1a HTRF reagent (Cisbio, 62MIL1APEH) was added and incubated at room temperature overnight. The plates were read on an EnVision plate reader (PerkinElmer). Cell viability was measured by adding 20ul Cell Titer Glo to the original plate and running a luminescence read on the EnVision. The quantified IL-1a signal for each siRNA gene-targeted well was divided by the median of the negative control wells and multiplied by 100 to achieve a negative control normalized value for each well/siRNA. This normalized value was then used to generate a robust z-score by first taking the log of each value and then by subtracting the median and dividing by the […].
For orientation: Time-resolved FRET reads energy transfer from a long-lived donor to a nearby acceptor.
As for CGACAAAAGCCACCUUUCGTT against Tm4sf4, the z-score was -2.62 (active).

As to GGAUGAUGACUUCCUAGGGTT against Cpne7, the z-score is -0.622.

Regarding “GAAAAUGGUCACUACUGAGTT against S100a8”, the z-score was -0.0863.

For “GGAGCUAGAUAGGAAAAAATT against Vill”, the z-score was -1.44.

GGAGAACACAGGUGGACUUTT against Ppy: the z-score was 0.125.

As to CGUAUUCUGGUAGUGAAGGTT against Olfr1384, the z-score is -2.3 (active).

Take CGGACUUGUUUUUUAGUCUTT against Tnrc18: the z-score was 0.164.

GCAGUGCUCUUUAGCAUAATT against Zfp689: the z-score is 1.01.

As to GGUGCUAUGGAAAAUCAAGTT against Dcaf1, the z-score was -1.04.

CCACGGGAGACAAGAUUCUTT against Hmbs: the z-score was 3.18 (active).

In the case of GCUCCACACUACGUGUCAUTT against Olfr476, the z-score is 1.66.

As for CGGAUCGGUGCGAGAAUAATT against Gpatch3, the z-score is 0.61.

As to GCAUGUGAUUACCUUUGUATT against Btbd10, the z-score is 0.633.

For GGCCCAGCAGACAACUUUATT against Sgca, the z-score is 0.797.

Consider CCUUUUUGCUGAAUGUGGATT against Aard, for which the z-score was 0.798.

For the sequence GGAGAAGGGCUUUUCUGUUTT against Gbp5, the z-score was -0.729.

Regarding GGAACUAGUUUUUAUACUCTT against Igfbp1, the z-score is 2.23 (active).

GACACCUACUUCAUUGGCCTT against Olfr1245: the z-score is -1.23.

Consider CCUAUGUCACUAAGGCACGTT against Nudt13, for which the z-score is 0.482.

Regarding GGCUGACUCGCUUUCACCATT against Efna2, the z-score is 0.522.

As to GGAGGUGGUGCUUAAAGGUTT against Rnf122, the z-score is 0.41.

For the sequence CCCAAACAGACUAGAUCCGTT against Rab20, the z-score was 3.37 (active).

As to GCGGGAAUGAAGAAACACGTT against Eea1, the z-score was 0.801.

For the sequence GCGGAAAUCUAAUUGCUUGTT against Kat5, the z-score was -0.0418.

GGCAAAAGAACAAGAAACUTT against Orc1: the z-score was -2.09 (active).

GGAGCUACCUCUGGAUACATT against Tmem269: the z-score was 1.28.

Regarding GGAUUGACAGUGGUCUAUATT against Copz1, the z-score is -0.294.

For the sequence CGACCAAAAUCAAAACAGCTT against Defb12, the z-score was -0.093.

As for GGAUUACGGUGGGAUCAUGTT against Faxc, the z-score is -1.38.

Take GGCUCUUGCUUUAGUAUUCTT against Ly9: the z-score is 0.99.

GGUACUACAAGAGAAAAGATT against Hdhd2: the z-score is -0.958.

Turning to GGCCACCAUUUCUGAAAUCTT against Tecr, the z-score was 0.714.

GGACUGAACCCAAAUGCCUTT against Chtf8: the z-score was -1.45.

In the case of GCAUUGUCCGAGGUUUAUUTT against Tspan33, the z-score was 0.64.

On to CGGGUGCUAAAAUGUCUAUTT against Khdrbs2, for which the z-score was 2.81 (active).

For GCUAUAGAUUCCUCUGCCATT against Olfr1098, the z-score is -0.525.

Consider GGAUAUAACUGCUAUGGUUTT against Rhebl1, for which the z-score is -0.241.

GCUGAUUUCUCAAACAUGATT against Serpinb10: the z-score is -0.489.

For GGUAGUGAAAAUGAAGAGUTT against Gtf2h1, the z-score is 0.892.

As to GGCUUUGAGCAUGUUUUCATT against Hspb7, the z-score was 7.14 (active).

Take GGAAAAGACUAACGAGCGGTT against Med11: the z-score is -0.703.

As for CCGGUAUUACAACAAGUACTT against Atp5j2, the z-score is 1.01.

GCGACAACUGUGAUAUACCTT against Liph: the z-score was -0.485.

As for GGAGGAGGCAGAAACAACATT against Tex46, the z-score was 1.87.

Turning to GGAUCUGCAUUUCACUAUUTT against Pi4ka, the z-score was 0.818.

Take GGACCUUUCAUCAACCCAUTT against Olfr676: the z-score was 2.13 (active).

For the sequence CGUGAACUUUCAGAGCAGGTT against Rrp36, the z-score was 0.124.

For GGUCCACUUGCCAUCUAUUTT against Zfp54, the z-score is -1.09.

Turning to GCCCUUUUACGGCAACAGATT against C2cd5, the z-score was -1.48.

For GGCCAUAUUUGUGACUGUGTT against Hao1, the z-score was -1.58.

Take GGACAAAAUAAUGCUUUCUTT against Cnnm1: the z-score was 0.0436.

As to GCACCAGCUCUAAUUCAGATT against Herpud2, the z-score was 1.48.

Consider GGAAACACCAGAGAAGUCCTT against Etf1, for which the z-score was -0.56.

Take GGAAGCAUUGAAGAUAAGATT against Topbp1: the z-score was -0.273.

As for GGGUUUGUUAAGUCCUGUGTT against Gsdmc, the z-score was -2.09 (active).

With CCCAAAGCGUGACUGUCAATT against Sema4b, the z-score was -0.623.

As for GCUUUAAAUAGAGACUAUCTT against Sox30, the z-score is 1.15.

As for CGUGUGUUUUACCCUAAAATT against Zfp947, the z-score was 0.404.

With GGCCAACUUCGAAGAAAAGTT against Mrpl52, the z-score was 0.192.

With GGAGCAAGAUGAAGAAGAGTT against Ticam2, the z-score is -2.26 (active).

CGAGUCAAUCAACUUGUCUTT against Olfr54: the z-score was -0.882.

In the case of “GGUCAUCGAUAAGAAAAGATT against Hunk”, the z-score is -1.09.

For the sequence GGCAAACUCGGGUAUACACTT against Mybpc1, the z-score is 0.394.

As to CCUCCAUUGAUACUCAAGUTT against Pycr1, the z-score is 0.0219.

Take GGAGAAGAAAAAGCGGUACTT against Plxnb2: the z-score is 2.71 (active).

As for CCAGACUCCUCUUAGAAGGTT against Ankrd34c, the z-score was 0.73.

With GCCUCACUUUGCCAUGCAUTT against Pou4f1, the z-score was -1.78.

Consider CCCUCUAUCAGUUACCCUGTT against Mcpt2, for which the z-score is 0.686.

For GGAUUAAAGCAGAAUAUGATT against Paics, the z-score is -0.561.

For GGGUGCAAACAAAAUGAUGTT against Pgm1, the z-score is -1.42.

As for GGUAAUGAUACCUUGAAUGTT against H60a, the z-score was 2.11 (active).

On to “GGAUUUUGCCUAAAAUACATT against Sephs1”, for which the z-score was 0.179.

Regarding GUCUUUGGAAAUCUACUCATT against Olfr1189, the z-score is -1.21.

For the sequence GGUGGAUGUCUUCUUCAACTT against Gata2, the z-score is 0.697.

With GGUUAAUCUGAGAAUUCUATT against Kcnk1, the z-score was 0.717.

Regarding GGAACAAGAAGACUGUGAATT against Pcnt, the z-score is -0.519.

Take GGACAAAUUCUACAUCAGCTT against Adam8: the z-score was 0.0533.

As to GCAGUAGAUCCUGAUUUUGTT against Cdh12, the z-score was -0.382.

GCCAUCAAUGAUGUGCUCUTT against Zswim5: the z-score was -0.186.

GGACUGUGGAUAACCUGCUTT against Hspb2: the z-score is -2.55 (active).

As for CCAGUGACAUUCAAUACCUTT against Lrif1, the z-score is -1.52.

On to GGCACAUUGUGGUGUCUUGTT against Pycr1, for which the z-score was -3e-05.

With CCAGUCAAAUAUCCAUUAGTT against Scgb2b26, the z-score is -2.28 (active).

For GCAGCUAACUCCAAGUCAGTT against Tfam, the z-score was -1.42.

For the sequence GGAAAUCAAAGAGAAAGUUTT against Rassf3, the z-score was -0.748.

For the sequence CGAAUGACCUCGAUAGCUGTT against Gm5082, the z-score was 0.195.

As for GGAAGAAAUGCAUAAUGCATT against Mesd, the z-score was 0.236.

As to GCAUUGAGAUGAGAGCCUATT against Uroc1, the z-score was -0.167.

Take GGAAUGGUCCCUCCAAUGATT against Prpf40b: the z-score is 2.38 (active).

For GGCAAGUCUAAAAUACAUUTT against St6galnac4, the z-score is -0.439.

Take GCAUGAAUUUUGCACGGACTT against Rad18: the z-score is 1.04.

For GGAGACAGAAAAUCAAGGCTT against Taf7, the z-score was -0.506.

In the case of GGCAUCUCCCACAUUAGAGTT against Sell, the z-score is 0.949.

For GGGUGUGACGAUUCUCACCTT against Olfr800, the z-score is 0.705.

For the sequence GGAAAUCACCAUGCCCUCUTT against S100a8, the z-score is -0.0382.

On to GCUUUAAACUGAGUGAUAATT against Zfp451, for which the z-score was -0.564.

Turning to GGCAGAUAAAGAUGGAGCATT against Ndp, the z-score is 3.69 (active).

Regarding GCCACUCACCUGUAGUUCUTT against BC049715, the z-score is 0.0758.

Consider GCCUGGUAGUUAGUCAGAATT against Klf11, for which the z-score is 2.4 (active).

With GGAACACUCUGAAUUCAUUTT against Cxcl15, the z-score was 0.0905.

On to GCGGACUACUAUGCUAAAGTT against Tgfb1, for which the z-score is 1.08.

Take GCACUGUUUGUGCAAACAATT against C130071C03Rik: the z-score is -2.22 (active).

Take GGUCUGCUUUGUCUUGGUGTT against Olfr829: the z-score is 0.126.

As to CCCUAUUGAUUCAACUUGGTT against Samt4, the z-score is 0.253.

With GCCUCUUUAUAAUAUAAGGTT against Pcgf6, the z-score was -0.687.

As for GCAAUACGAAGGCGAAAGCTT against P3h4, the z-score is -1.68.

Turning to GGAUAGAAACAUUUCUGUGTT against Olfr1145, the z-score is 2.1 (active).

On to GGACCCAAGAAGUUUUAUUTT against Zbbx, for which the z-score was 1.3.
